# Experimental data from PubChem BioAssay (NCATS).
# Values without a mark were called inactive. Records with an inconclusive call do not appear. This is one part of the list. Activity calls are given as the source filed them. Unless noted, the call rests on the fitted dose curve; in most records, active means well fitted curve in either direction with a large enough effect (not every such curve was filed as active); inconclusive means small, poorly fitted or top-dose-only effect, or another doubt; inactive means flat fitted curve, though single readings scatter.
# What was measured:
# [1] = molecular target: Lysosomal acid glucosylceramidase (Homo sapiens) (UniProt P04062); test: Glucocerebrosidase-p2 (AID 348; in the data active means potency below about 10 µM; further: potency means the concentration at half of the fitted maximal effect); conditions: purified GBA, blue fluorogenic substrate, 40 min
# Lysosomal acid glucosylceramidase (Homo sapiens), sequence (P04062 whole entry, looked up): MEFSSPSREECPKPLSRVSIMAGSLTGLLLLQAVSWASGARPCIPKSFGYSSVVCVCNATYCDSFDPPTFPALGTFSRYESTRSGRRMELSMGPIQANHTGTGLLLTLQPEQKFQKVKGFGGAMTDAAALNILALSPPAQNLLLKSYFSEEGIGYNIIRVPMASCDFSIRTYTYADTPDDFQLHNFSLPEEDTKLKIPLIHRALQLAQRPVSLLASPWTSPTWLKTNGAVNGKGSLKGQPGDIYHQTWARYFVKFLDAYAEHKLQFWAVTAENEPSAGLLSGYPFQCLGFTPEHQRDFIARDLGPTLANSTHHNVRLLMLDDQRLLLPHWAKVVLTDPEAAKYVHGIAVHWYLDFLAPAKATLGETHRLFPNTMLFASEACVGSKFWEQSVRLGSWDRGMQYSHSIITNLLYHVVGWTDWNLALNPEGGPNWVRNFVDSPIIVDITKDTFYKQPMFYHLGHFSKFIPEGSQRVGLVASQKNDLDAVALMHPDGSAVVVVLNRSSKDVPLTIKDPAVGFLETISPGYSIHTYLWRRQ
# Summary of the method: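 Normal human glucocerebrosidase (0.2 nM) with blue fluorogenic substrate (80 uM final) in citrate/phosphate pH 5.9 with 10mM sodium taurocholate, 0.01% tween-20; 40 min RT, NaOH/glycine stop; fluorescence Ex 365/Em 440; AC50 from a titration from 0.6 nM upwards.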
# [2] = AP1 Signaling Pathway (AID 357); conditions: ME-180 AP-1-bla reporter, EGF-induced, beta-lactamase ratio, 5 h; at 7.69 µM (top of the series) unless noted;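 further: ME-180 reporter cells stimulated with EGF at its EC50 level; on the % scale 0 is the no-effect control and ±100 the full control effect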
# Summary of the method: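 AP-1-bla ME-180 cells, Opti-MEM + 0.5% dialyzed FBS, plated overnight 37 °C. Cpd titration + EC50 EGF, 5 h 37 °C. CCF4 2.5 h RT; ex 405, em 460/530 ratio → %activity, AC50.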
# [3] = molecular target: Cytochrome P450 1A2 (Homo sapiens) (UniProt P05177); test: p450-cyp1a2 (AID 410; calls by dose curve; further: potency means the concentration at half of the fitted maximal effect;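 on activity change, negative = inhibition: -100% = full effect of reference inhibitor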); conditions: recombinant CYP1A2, luciferin-ME demethylation, luminescence; series mostly up to 11.4 µM
# Cytochrome P450 1A2 (Homo sapiens), sequence (P05177 whole entry, looked up): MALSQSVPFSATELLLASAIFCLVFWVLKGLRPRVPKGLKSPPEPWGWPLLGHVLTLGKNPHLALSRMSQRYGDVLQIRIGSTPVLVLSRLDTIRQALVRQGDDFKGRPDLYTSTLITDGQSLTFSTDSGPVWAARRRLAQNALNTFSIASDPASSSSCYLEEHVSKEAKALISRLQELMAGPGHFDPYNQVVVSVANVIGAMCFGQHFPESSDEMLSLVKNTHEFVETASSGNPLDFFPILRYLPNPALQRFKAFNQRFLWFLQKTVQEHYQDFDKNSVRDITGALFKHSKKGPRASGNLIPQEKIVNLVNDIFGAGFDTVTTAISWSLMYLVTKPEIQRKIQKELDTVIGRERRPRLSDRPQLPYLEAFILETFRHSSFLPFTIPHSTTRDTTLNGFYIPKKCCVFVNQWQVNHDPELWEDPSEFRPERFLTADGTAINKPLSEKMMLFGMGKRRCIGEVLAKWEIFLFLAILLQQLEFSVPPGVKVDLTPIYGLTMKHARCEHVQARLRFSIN
# Summary of the method: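 O-Demethylation of luciferin 6' methyl ether by human CYP1A2 is monitored as luciferase luminescence. Substrate sits at Km (100uM); enzyme is 20nM. Values are scaled to 57 uM furafylline as maximal inhibition.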
# [4] = NFAT Signaling Pathway (AID 444); conditions: Jurkat NFAT-bla M1, carbachol, beta-lactamase ratio, 5 h; at 7.69 µM (top of the series) unless noted;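 further: carbachol stimulus at about its EC50 of 1 µM final; on the % scale 0 is the no-effect control and ±100 the full control effect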
# Summary of the method: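 Jurkat cells with NFAT-driven β-lactamase reporter and co-expressed M1 receptor, stimulated with carbachol (final 1 uM, ~EC50), compound titration, 5 h at 37 °C. CCF4 loaded 1 h at RT; 460/530 nm ratio gave %activity and AC50.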
# [5] = Stat Signaling Pathway (AID 446); conditions: ME-180 (cervical carcinoma) SIE beta-lactamase reporter, IL-6 stimulated, 5 h; at 7.69 µM (top of the series) unless noted;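 further: ME-180 cervical cancer cells given 40 pM IL-6 alongside compound; SIE-controlled beta-lactamase reporter measured as 460/530 nm FRET emission ratio; on the % scale 0 is the no-effect control and ±100 the full control effect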
# Summary of the method: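 Emission at 460 and 530 nm (excitation 405 nm) reports SIE-controlled beta-lactamase in ME-180 cells. Cells received compound with 40 pM IL-6 for 5 hrs at 37 C; data scaled between 300 pM IL-6 and 125 nM JAK-inhibitor controls.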
# [6] = molecular target: Glucocorticoid receptor (Homo sapiens) (UniProt P04150); test: GR-GFP Redistribution (AID 450;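 active means compounds whose dose series gives a full or clear partial fitted curve of increased nuclear translocation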; further: potency means the concentration at half of the fitted maximal effect); conditions: U2OS GR-GFP nuclear translocation, laser cytometry, 2 h
# Glucocorticoid receptor (Homo sapiens), sequence (P04150 whole entry, looked up, the tested form may be a part): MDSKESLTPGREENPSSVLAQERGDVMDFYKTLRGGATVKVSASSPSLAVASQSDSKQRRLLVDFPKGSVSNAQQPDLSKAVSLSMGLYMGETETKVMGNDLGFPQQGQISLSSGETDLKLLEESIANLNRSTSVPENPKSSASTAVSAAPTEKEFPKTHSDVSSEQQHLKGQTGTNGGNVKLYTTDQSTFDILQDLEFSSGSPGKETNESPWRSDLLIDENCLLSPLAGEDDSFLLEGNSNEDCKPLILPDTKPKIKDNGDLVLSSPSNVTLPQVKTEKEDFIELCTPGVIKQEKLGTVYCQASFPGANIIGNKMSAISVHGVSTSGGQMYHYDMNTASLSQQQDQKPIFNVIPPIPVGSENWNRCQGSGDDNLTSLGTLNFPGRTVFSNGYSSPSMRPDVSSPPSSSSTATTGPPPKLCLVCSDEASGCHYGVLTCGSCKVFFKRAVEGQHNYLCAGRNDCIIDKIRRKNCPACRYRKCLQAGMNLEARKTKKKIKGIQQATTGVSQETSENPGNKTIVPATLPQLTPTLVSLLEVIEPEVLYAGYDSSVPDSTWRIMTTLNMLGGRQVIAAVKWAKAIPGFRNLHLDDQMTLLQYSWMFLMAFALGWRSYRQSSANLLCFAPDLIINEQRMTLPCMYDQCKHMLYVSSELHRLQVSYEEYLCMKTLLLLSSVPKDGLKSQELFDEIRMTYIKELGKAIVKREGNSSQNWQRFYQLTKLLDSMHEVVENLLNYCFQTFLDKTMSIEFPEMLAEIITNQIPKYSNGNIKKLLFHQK
# [7] = molecular target: Glucocorticoid receptor (Homo sapiens) (UniProt P04150); test: GR-EFC Redistribution (AID 451; calls by dose curve; further: potency means the concentration at half of the fitted maximal effect); conditions: CHO-K1 GR-EFC translocation, beta-gal luminescence, 2 h
# Summary of the method: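 CHO-K1 cells expressing nuclear EA and GR-ED fragments of b-gal; compounds titrated up to 46 uM final, 2 h at 37 C. GR nuclear translocation read as complemented b-gal luminescence after 1 h RT detection.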
# [8] = molecular target: Mitogen-activated protein kinase 10 (Mus musculus) (UniProt Q61831); test: JNK3 AlphaScreen Assay (AID 530); conditions: JNK3 lysate, c-Jun phosphorylation; series mostly up to 11.4 µM;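 further: kinase came from lysate of stimulated human HepG2 cells; signal reports phosphorylation of biotinylated GST-cJun 1-79 at Ser73 with 10 µM ATP; on the % scale 0 is the no-effect control and ±100 the full control effect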
# Summary of the method: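 Activity was read by AlphaScreen after JNK3-containing HepG2 lysate (cytokine pre-activated) phosphorylated biotinylated GST-cJun with 10 uM ATP at room temperature. Phospho-Ser73 cJun antibody with Protein-A acceptor beads provided detection.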
# [9] = molecular target: 3',5'-cyclic-AMP phosphodiesterase 4B (Homo sapiens) (UniProt Q07343); test: qHTS Assay for Inhibitors of PDE-IV (AID 607; active means well fitted activation curve with a large enough effect in the main read-out, with a control signal flat, not every such curve was filed as active; further: % of control where 0% means no effect); conditions: HEK293 ACTOne CNG channel cells, membrane potential fluorescence; series mostly up to 22.9 µM
# 3',5'-cyclic-AMP phosphodiesterase 4B (Homo sapiens), sequence (Q07343 whole entry, looked up): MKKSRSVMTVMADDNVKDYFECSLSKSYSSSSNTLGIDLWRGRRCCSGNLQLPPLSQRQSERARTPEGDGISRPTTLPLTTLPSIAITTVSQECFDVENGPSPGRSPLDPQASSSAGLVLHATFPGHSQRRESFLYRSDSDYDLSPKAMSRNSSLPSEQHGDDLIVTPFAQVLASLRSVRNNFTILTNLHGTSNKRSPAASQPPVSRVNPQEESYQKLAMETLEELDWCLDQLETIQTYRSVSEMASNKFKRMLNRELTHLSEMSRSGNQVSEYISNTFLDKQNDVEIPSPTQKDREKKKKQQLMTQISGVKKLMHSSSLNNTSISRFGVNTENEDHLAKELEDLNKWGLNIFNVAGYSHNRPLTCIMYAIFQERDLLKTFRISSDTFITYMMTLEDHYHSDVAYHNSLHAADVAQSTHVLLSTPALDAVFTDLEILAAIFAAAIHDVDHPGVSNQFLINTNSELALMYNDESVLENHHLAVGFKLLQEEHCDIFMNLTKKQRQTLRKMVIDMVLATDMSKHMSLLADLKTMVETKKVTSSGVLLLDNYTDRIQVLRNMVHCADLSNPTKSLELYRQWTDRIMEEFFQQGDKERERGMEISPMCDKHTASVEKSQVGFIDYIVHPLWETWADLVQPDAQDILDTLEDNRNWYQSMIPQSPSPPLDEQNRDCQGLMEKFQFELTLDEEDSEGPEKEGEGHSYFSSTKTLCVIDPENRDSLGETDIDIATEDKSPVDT
# Summary of the method: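 The readout is membrane depolarisation from a cAMP-sensing CNG channel, detected with a potential dye at ex 535/em 590. Cells were HEK293-derived (endogenous PDE-IV) at 1000 cells/well, titrated up to 22.9 uM final.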
# [10] = molecular target: Ubiquitin carboxyl-terminal hydrolase 1 (Homo sapiens) (UniProt O94782); test: Inhibitors of USP1/UAF1: Pilot qHTS (AID 504865; active means well fitted inhibition curve with a large enough effect; further: nearly all actives have a fitted effect of over 35% in size; further: potency means the concentration at half of the fitted maximal effect); conditions: purified USP1/UAF1, Ub-rhodamine cleavage fluorescence; series mostly up to 114 µM
# Ubiquitin carboxyl-terminal hydrolase 1 (Homo sapiens), sequence (O94782 whole entry, looked up): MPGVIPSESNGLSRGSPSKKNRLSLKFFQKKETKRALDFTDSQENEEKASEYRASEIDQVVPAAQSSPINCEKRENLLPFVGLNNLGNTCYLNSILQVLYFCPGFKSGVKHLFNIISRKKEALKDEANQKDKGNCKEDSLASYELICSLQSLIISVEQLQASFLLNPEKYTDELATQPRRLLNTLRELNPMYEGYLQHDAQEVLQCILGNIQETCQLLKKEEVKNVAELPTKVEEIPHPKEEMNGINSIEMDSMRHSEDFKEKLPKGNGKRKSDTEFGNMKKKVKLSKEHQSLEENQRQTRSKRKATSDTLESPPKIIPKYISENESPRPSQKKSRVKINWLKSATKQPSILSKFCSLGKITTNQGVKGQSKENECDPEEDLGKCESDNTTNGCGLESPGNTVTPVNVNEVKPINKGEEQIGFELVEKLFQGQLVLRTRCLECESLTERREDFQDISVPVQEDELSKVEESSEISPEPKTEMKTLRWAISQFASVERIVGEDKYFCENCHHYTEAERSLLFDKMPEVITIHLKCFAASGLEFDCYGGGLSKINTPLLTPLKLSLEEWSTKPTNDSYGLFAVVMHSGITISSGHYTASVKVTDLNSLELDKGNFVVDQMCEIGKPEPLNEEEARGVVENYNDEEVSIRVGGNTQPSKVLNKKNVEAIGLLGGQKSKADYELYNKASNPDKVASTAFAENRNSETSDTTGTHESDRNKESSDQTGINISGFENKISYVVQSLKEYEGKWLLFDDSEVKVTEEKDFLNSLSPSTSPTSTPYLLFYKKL
# Summary of the method: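 Enzyme-free wells gave the negative control, while test wells held 1nM USP1/UAF1 preincubated with compound for 15 min at room temperature. Ub-Rho at 150nM final started the reaction, and fluorescence at 480/540 nm was recorded kinetically.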
# [11] = qHTS Assay for Inhibitors of Fructose-1,6-bisphosphate Aldolase from Giardia Lamblia: Coupling assay counterscreen confirmation (AID 2795; active means well fitted inhibition curve with a large enough effect; further: on the % scale 0 is the no-effect control and ±100 the full control effect; nearly all actives have a fitted effect of over 55% in size); conditions: GAPDH coupling enzyme counterscreen, biochemical; series mostly up to 57.5 µM
# Summary of the method: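 Counterscreen, no aldolase: coupling enzyme reagent + cpd (up to 57.5 uM final), 10 min RT; add substrate + coupling system + AmpLite Red, 20 min RT; fluorescence ex 525/em 598 nm.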
# [12] = molecular target: Fructose-bisphosphate aldolase A (Oryctolagus cuniculus) (UniProt P00883); test: qHTS Assay for Inhibitors of Fructose-1,6-bisphosphate Aldolase from Giardia Lamblia: Rabbit FBPA Selectivity (AID 2794; active means well fitted inhibition curve with a large enough effect; further: on the % scale 0 is the no-effect control and ±100 the full control effect; nearly all actives have a fitted effect of over 60% in size); conditions: Rabbit muscle FBPA enzyme inhibition, selectivity counter-screen; series mostly up to 57.5 µM
# Fructose-bisphosphate aldolase A (Oryctolagus cuniculus), sequence (P00883 whole entry, looked up): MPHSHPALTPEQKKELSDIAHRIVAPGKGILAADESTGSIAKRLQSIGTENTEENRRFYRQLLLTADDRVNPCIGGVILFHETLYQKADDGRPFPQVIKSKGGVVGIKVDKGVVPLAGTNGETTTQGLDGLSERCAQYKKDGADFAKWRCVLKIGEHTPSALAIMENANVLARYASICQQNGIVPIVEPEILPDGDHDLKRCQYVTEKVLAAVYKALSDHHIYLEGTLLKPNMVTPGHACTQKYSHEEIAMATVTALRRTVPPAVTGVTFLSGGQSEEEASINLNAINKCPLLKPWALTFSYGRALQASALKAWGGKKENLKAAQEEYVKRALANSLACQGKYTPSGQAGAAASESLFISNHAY
# Summary of the method: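 AmpLite Red readout, ex/em 525/598 nm. Rabbit FBPA, GAP-linked coupling enzymes; 10 min cpd preincubation, then 20 min after substrate, both RT. Concentration-response up to 57.5 uM final.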
# [13] = qHTS profiling for inhibitors of Plasmodium falciparum proliferation (AID 504749; active means well fitted inhibition curve with a large enough effect; further: nearly all actives have a fitted effect of over 60% in size; further: potency means the concentration at half of the fitted maximal effect;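 on activity, negative = inhibition: 0% = DMSO vehicle and full inhibition = artemisinin control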); conditions: P. falciparum in erythrocytes, SYBR Green DNA, 72 h, at 28.7 µM (top of the series)
# Summary of the method: (§1)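 Each compound contacts P. falciparum-infected red blood cells for 72 h at 37 C; lysis buffer (Tris, EDTA, saponin, Triton X, SYBR Green I) is added and fluorescence measured next morning; values normalized to controls.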
# AS120 = test: as above; conditions: P. falciparum in erythrocytes, SYBR Green DNA, 72 h; series mostly up to 28.7 µM
# Summary of the method: as §1
# CP192 = test: as above; conditions: P. falciparum in erythrocytes, SYBR Green DNA, 72 h; series mostly up to 28.7 µM
# Summary of the method: as §1
# CP203 = test: as above; conditions: P. falciparum in erythrocytes, SYBR Green DNA, 72 h; series mostly up to 28.7 µM
# Summary of the method: as §1
# CP247 = test: as above; conditions: P. falciparum in erythrocytes, SYBR Green DNA, 72 h; series mostly up to 28.7 µM
# Summary of the method: as §1
# DFO2036 = test: as above; conditions: P. falciparum in erythrocytes, SYBR Green DNA, 72 h; series mostly up to 28.7 µM
# Summary of the method: as §1
# PC49 = test: as above; conditions: P. falciparum in erythrocytes, SYBR Green DNA, 72 h; series mostly up to 28.7 µM
# Summary of the method: as §1
# W2 = test: as above; conditions: P. falciparum in erythrocytes, SYBR Green DNA, 72 h; series mostly up to 28.7 µM
# Summary of the method: as §1
smiles,measurement,setting,value
CNc1ncncc1-c1ccc(C(=O)N(C)C)cc1,Potency,[1],> 11.4 µM
same,"activity change, negative = inhibition",[2],-7.23%
same,Potency,[3],15.8 µM (active)
same,"activity change, negative = inhibition",[4],7.99%
same,"activity, negative = inhibition",[5],8.34%
same,Potency,[6],> 46 µM
same,Potency,[7],> 46 µM
same,Potency,[8],inactive
same,Potency,[9],inactive
same,Potency,[10],inactive
CN(C)CCCNc1ncnc2nc[nH]c12,Potency,[1],> 11.4 µM
same,"activity change, negative = inhibition",[2],-0.851%
same,Potency,[3],inactive
same,"activity change, negative = inhibition",[4],-10.5%
same,"activity, negative = inhibition",[5],3.41%
same,Potency,[6],> 46 µM
same,Potency,[7],> 9.22 µM
same,Potency,[8],inactive
same,Potency,[9],inactive
CN(N=O)c1ccc(/C=C\c2ccnc3ccccc23)cc1,Potency,[1],> 11.4 µM
same,"activity change, negative = inhibition",[2],-0.154%
same,Potency,[3],0.158 µM (active)
same,"activity change, negative = inhibition",[4],7.28%
same,"activity, negative = inhibition",[5],-0.754%
same,Potency,[6],> 46 µM
same,Potency,[7],> 9.22 µM
same,Potency,[8],inactive
CN(C)c1ccc(-c2nc(N3CCNCC3)c3ccccc3n2)cc1,Potency,[1],> 11.4 µM
same,"activity change, negative = inhibition",[2],-12.7%
same,Potency,[3],10 µM (active)
same,"activity change, negative = inhibition",[4],5.32%
same,"activity, negative = inhibition",[5],23.9%
same,Potency,[6],> 46 µM
same,Potency,[7],> 46 µM
same,Potency,[8],inactive
same,Potency,[10],inactive
O=C(O)c1cc(N=Nc2ccc([N+](=O)[O-])cc2)ccc1O,Potency,[1],> 11.4 µM
same,"activity change, negative = inhibition",[2],-28%
same,"activity change, negative = inhibition",[3],-15.3% [at 2.29 µM]
same,"activity change, negative = inhibition",[4],28.6%
same,"activity, negative = inhibition",[5],-2.69%
same,Potency,[6],> 46 µM
same,Potency,[7],> 9.22 µM
same,Potency,[8],inactive
same,Potency,[9],inactive
COc1ccccc1CN1CCN(Cc2cc(OC)c(OC)cc2OC)CC1,outcome,[11],inactive
CC(C)[C@]1(Cl)CC[C@@H]2[C@]3(C)CCC[C@@](C)(C(=O)O)[C@H]3C[C@H](Cl)[C@@]2(Cl)[C@H]1Cl,Potency,[1],> 11.4 µM
same,"activity change, negative = inhibition",[2],-2.07%
same,Potency,[3],inactive
same,"activity change, negative = inhibition",[4],0.923%
same,"activity, negative = inhibition",[5],0.27%
same,Potency,[6],> 46 µM
same,Potency,[7],> 9.22 µM
same,Potency,[8],inactive
same,Potency,[9],inactive
O=S(=O)(c1ccc(NC(=S)NN=C(C2CC2)C2CC2)cc1)N1CCOCC1,outcome,[12],inactive
same,outcome,[11],inactive
C[C@]12CC[C@H]3c4ccc(O)cc4CC[C@@H]3[C@H]1CC[C@@H]2OC(=O)CCC1CCCC1,Potency,[1],> 11.4 µM
same,"activity change, negative = inhibition",[2],-8.48%
same,Potency,[3],inactive
same,"activity change, negative = inhibition",[4],-0.474%
same,"activity, negative = inhibition",[5],1.67%
same,Potency,[6],> 46 µM
same,Potency,[7],> 9.22 µM
same,Potency,[8],inactive
same,Potency,[9],inactive
same,"activity, negative = inhibition",[13]; parasite line A,5.91%
same,"activity, negative = inhibition",[13]; parasite line B,2.07%
same,Potency,AS120,inactive
same,Potency,CP192,inactive
same,Potency,CP203,inactive
same,Potency,CP247,inactive
same,Potency,DFO2036,inactive
same,Potency,PC49,inactive
same,Potency,W2,9.53 µM (active)
CN1C(=O)/C(=C\c2ccc(-c3ccccc3)o2)SC1=S,outcome,[12],inactive
O=C(Nc1ccccc1Cl)O/N=C(/c1ccccc1)c1ccccn1,outcome,[11],inactive
C=CCc1cc(C)ccc1OCCCn1ccnc1,outcome,[11],inactive
CN(C)c1ccc(-c2cc(NCc3ccccc3)ncn2)cc1,Potency,[1],> 11.4 µM
same,"activity change, negative = inhibition",[2],-19.2%
same,Potency,[3],1 µM (active)
same,"activity change, negative = inhibition",[4],12.6%
same,"activity, negative = inhibition",[5],-7.24%
same,Potency,[6],> 46 µM
same,Potency,[7],> 46 µM
same,Potency,[8],inactive
same,Potency,[9],inactive
same,Potency,[10],inactive
CC1CCCN(S(=O)(=O)c2ccc(C(=O)Nc3nnc(-c4ccncc4)o3)cc2)C1 (centres undefined),outcome,[12],inactive
O=[N+]([O-])c1cc([N+](=O)[O-])c2cccnc2c1O,outcome,[11],inactive
CN(C)[C@H]1C(=O)C(C(=O)NCN2CCCC2)=C(O)[C@]2(O)C(=O)C3=C(O)c4c(O)cccc4[C@](C)(O)[C@H]3C[C@H]12,Potency,[1],> 11.4 µM
same,"activity change, negative = inhibition",[2],-4.67%
same,Potency,[3],inactive
same,"activity change, negative = inhibition",[4],6.5%
same,"activity, negative = inhibition",[5],-11.7%
same,Potency,[6],> 46 µM
same,Potency,[7],> 9.22 µM
same,Potency,[8],inactive
same,Potency,[9],inactive
same,"activity, negative = inhibition",[13]; parasite line A,9.1%
same,"activity, negative = inhibition",[13]; parasite line B,1.72%
same,Potency,AS120,inactive
same,Potency,CP192,inactive
same,Potency,CP203,inactive
same,Potency,CP247,inactive
same,Potency,DFO2036,inactive
same,Potency,PC49,inactive
same,Potency,W2,inactive
COc1ccccc1-c1nc(NCc2ccccc2)c2ccccc2n1,Potency,[1],> 11.4 µM
same,"activity change, negative = inhibition",[2],24%
same,Potency,[3],0.398 µM (active)
same,"activity change, negative = inhibition",[4],-19.4%
same,"activity, negative = inhibition",[5],0.0453%
same,Potency,[6],> 46 µM
same,Potency,[7],> 46 µM
same,Potency,[8],inactive
same,Potency,[10],11.2 µM (active)
CN1CCN(CCCCOc2ccccc2-c2ccccc2)CC1,outcome,[12],inactive
CCc1ccc2c(c1)C1(NN=C(c3ccccc3)S1)C(=O)N2 (centres undefined),outcome,[12],inactive
same,outcome,[11],inactive
CN(C)Cc1ccccc1-c1ccc2ncnc(NC3CCNCC3)c2c1,Potency,[1],> 11.4 µM
same,"activity change, negative = inhibition",[2],20.2%
same,Potency,[3],inactive
same,"activity change, negative = inhibition",[4],-12.2%
same,"activity, negative = inhibition",[5],-2.13%
same,Potency,[6],> 46 µM
same,Potency,[7],> 46 µM
same,Potency,[8],inactive
same,Potency,[9],inactive
same,Potency,[10],inactive
Nc1nc(N)c2nn(-c3ccc(C(=O)O)cc3)nc2n1,Potency,[1],> 11.4 µM
same,"activity change, negative = inhibition",[2],-3.5%
same,"activity change, negative = inhibition",[3],-13.4% [at 2.29 µM]
same,"activity change, negative = inhibition",[4],6.6%
same,"activity, negative = inhibition",[5],-0.747%
same,Potency,[6],> 46 µM
same,Potency,[7],> 9.22 µM
same,Potency,[8],inactive
same,Potency,[9],inactive
